FBPA coupling cs: counter-screen for Giardia aldolase inhibitors: coupling enzyme system | coupling enzyme system counterscreen, AmpLite Red fluorescence | activity change, negative = inhibition, % at 58.2 µM, hits read low | actives 0.67% (n = 290,000); in the data active = activity change below about -30%
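Final compound at 57.5 uM, incubated 10 min at RT with coupling enzyme reagent (glyceraldehyde-3-phosphate), then 20 min with substrate and AmpLite Red detection. Fluorescence read at 525/598 nm; tests interference with the coupling assay, not aldolase inhibition.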
Tau fluor cs: counter-screen for tau fibril formation inhibitors; actives 0.93% (n = 280,000); Potency, µM (series often up to 57.7 µM); AID 1463; tau K18 P301L Alexa594 fluorescence, heparin fibrillization; also: nearly all actives have a fitted effect of over 55% in size
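Human K18 P301L tau (15 uM unlabeled plus 0.24 uM Alexa 594-labeled, final) in 100 mM sodium acetate pH 7 was mixed with compound and 20 uM heparin and incubated 6 hr at 37 C.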
Tau FP inhib: tau fibrillization inhibition (FP); P10636; K18 P301L tau heparin fibrillization, Alexa594 FP, 6 h; Potency, µM (titrated, usually from 57.7 µM), hits mostly inhibitors; actives 0.39% (n = 280,000); also: nearly all actives have a fitted effect of over 55% in size
Target sequence (P10636 561-689 P618L limits assumed): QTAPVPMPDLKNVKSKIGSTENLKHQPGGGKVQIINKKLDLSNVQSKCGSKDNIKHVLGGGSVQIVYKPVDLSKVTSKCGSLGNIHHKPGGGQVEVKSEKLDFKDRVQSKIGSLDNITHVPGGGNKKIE
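Heparin (20 uM) drove fibril formation of recombinant tau K18 P301L, 15 uM unlabeled with 0.24 uM Alexa 594 label, for 6 hr at 37 C in 100 mM sodium acetate pH 7. Fluorescence polarization (555/632 nm) read 1 hr after 30 uM ThT.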
Tau ThT inhib: inhibitors of human tau fibril formation, thioflavin T binding; recombinant tau K18 P301L (four-repeat tau fragment), heparin-induced fibrillization, ThT fluorescence; Potency, µM (top dose mostly 57.4 µM), usual class: inhibitors; AID 1460; P10636; actives 2.1% (n = 270,000); also: nearly all actives have a fitted effect of over 55% in size
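In this qHTS, human K18 P301L tau is incubated with compound and heparin for 6 hr at 37 C, and Thioflavin T fluorescence then reports fibril load.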
Sfp inh: Sfp phosphopantetheinyl transferase inhibition | actives 3.5% (n = 310,000) | Biochemical Sfp PPTase activity, qHTS | Potency, µM, most hits filed as inhibitors;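 also: the enzyme is Sfp with the accession as filed and its product quenches rhodamine fluorescence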
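Reaction rates are the 30-min fluorescence difference (ex 525, em 598 nm) in wells containing 15 nM Sfp, 5 uM rhodamine-CoA and 12.5 uM BHQ-2-YbbR at pH 7.6 with 10 mM MgCl2.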
A number is an active result; n = inactive; u = inconclusive; x = no result given; ! = not confirmed by another sample; [ ] = another dose, or the depositor's remark. In the library only some 5.2% were active in any assay of this set; here they are far more common. Unless noted, calls follow the shape of the dose curve; as a rule, active = well fitted curve in the direction sought with a large enough effect; inconclusive = small, poorly fitted or top-dose-only effect, or another doubt; inactive = no such curve, though single readings can be large; an effect the other way counts as inactive or inconclusive.

SMILES	FBPA coupling cs	Tau fluor cs	Tau FP inhib	Tau ThT inhib	Sfp inh
CCN(CC)S(=O)(=O)c1ccc(NC2=NS(=O)(=O)c3ccccc32)cc1	n	n	n	n	n
COc1cccc(/C=C/C(=O)c2ccc(C)c([N+](=O)[O-])c2)c1	n	n	n	n	n
CC1(C)Cc2c(C#N)c(N3CCN(C(=O)c4ccccc4Cl)CC3)nc(-c3ccco3)c2CS1	n	n	n	u	n
N#Cc1ccc2ccn(CC(=O)N3CCCc4ccccc43)c2c1	-39	n	n	n	n
COc1ccc2oc(-c3cccc(NC(=O)c4ccc(C#N)cc4F)c3)nc2c1	x	n	n	n	x
Fc1cccc(CN2CCN(c3ncccn3)CC2)c1	n	n	n	n	45µM
O=C(Nc1ccc(Cl)cc1)Nc1ccc2c(c1)N1CCN=C1S2	n	14.1µM[quencher]	n	n	n
CCOc1cc(-c2nnc(SCC(=O)NCCCOC)nc2-c2ccc(OC)c(OCC)c2)ccc1OC	x	n	n	n	x
CCOc1ccc(/C=C2/SC(=S)N(C(C(=O)O)c3ccccc3)C2=O)cc1OCC (stereo not drawn)	n	n	u	16µM	56µM
CCc1ccc(C2c3c(oc4ccc(F)cc4c3=O)C(=O)N2CCc2ccc(OC)cc2)cc1 (stereo not drawn)	x	n	n	n	x
Cc1nnc(N2C(=O)C(O)=C(C(=O)c3ccco3)C2c2ccc(C(C)C)cc2)s1 (stereo not drawn)	n	n	n	n	56µM
Cc1ccc(N2CCN(C(=O)c3cccs3)CC2)cc1C	n	x	x	x	50µM
NS(=O)(=O)c1ccc(-c2ccc(/C=C3\NC(=S)NC3=O)o2)cc1	n	x	x	x	5.6µM
COc1ccccc1NS(=O)(=O)c1cc(NC(=O)c2ccncc2)ccc1N1CCCC1	n	22µM[quencher]	n	u	14µM
COCOc1cc(OC)ccc1C(=O)/C=C/c1cccc(C(F)(F)F)c1	n	n	n	n	n
CC(=O)c1ccc(NC(=O)CSc2nnc3ccc(-c4ccc(Cl)cc4)nn23)cc1	x	n	u	n	x
CCN(CC)c1ccc(NC(=O)Nc2cccc(C(C)=O)c2)cc1	n	18µM[quencher]	n	u	n
O=c1cc(-c2ccccc2)c2cc(Cl)c3c(c2o1)CN(Cc1ccccc1)CO3	x	n	n	n	x
COc1ccccc1OCC(=O)N/N=C/C=C/c1ccc([N+](=O)[O-])o1	n	n	n	14µM	n
CC1CCN(c2nc3c(S(=O)(=O)c4cccc(Cl)c4)nnn3c3ccsc23)CC1	x	n	n	n	x
COc1ccc(NC(=O)Cn2cnc3c(oc4ccccc43)c2=O)cc1OC	x	u	n	n	x
COC(=O)C1=C(C)OC(N)=C(C#N)C1c1ccccc1 (stereo not drawn)	n	n	n	n	n
CCN(CC)CCCN1C=C2C(=O)C(C)(OC(=O)c3cccs3)C(=O)C=C2C=C1CCCC(=O)OC (stereo not drawn)	n	n[11.6 µM]	n[11.6 µM]	n[11.5 µM]	n
Cc1ccc(NC(=O)C(C)n2nnc3sc4c(c3c2=O)CCCC4)cc1Cl (stereo not drawn)	x	n	n	n	x
COc1ccc2[nH]c(=O)c(C(c3nnnn3CC3CCCO3)N3CCc4ccccc4C3)cc2c1 (stereo not drawn)	n	n	n	n	n
SMILES	FBPA coupling cs	Tau fluor cs	Tau FP inhib	Tau ThT inhib	Sfp inh
O=C(Nc1ccccc1N1CCCCC1)c1ccc(-c2cccc(Cl)c2)o1	n	n	n	n	n
CCCn1c(-c2ccc(S(=O)(=O)N3CCOCC3)cc2)csc1=Nc1ccc(OCC)cc1	x	n	n	n	x
Cc1nc2ccc(NC(=O)NCCO)cc2s1	n	n	n	n	n
Cc1cc2cc(C(c3nnnn3Cc3ccco3)N3CCc4ccccc43)c(=O)[nH]c2cc1C (stereo not drawn)	n	n	u	25µM	10µM
Cc1cccc(N=Cc2cc3c(cc2[N+](=O)[O-])OCO3)c1	x	u	u	10µM	n
Clc1ccc(OCCCN2CCCCC2)c(Br)c1	n	n	n	n	n
Cc1ccc2c(c1)/C(=C/c1ccccc1)C(=O)N2	n	x	x	x	n
Cc1ccc(-n2nc(C(=O)Nc3ccc(Br)cc3C)c(=O)n(C)c2=O)cc1	x	n	n	n	x
COc1ccc(N=Nc2ccc(N)nc2N)cc1	n	u	u	2.51µM	n
COc1ccc(/C=N/NC(=O)c2cccnc2)cc1CN1CCCc2ccccc21	n	13µM[quencher]	n	u	n
COc1ccc(-c2cn[nH]c2-c2ccc(OCc3ccc(F)cc3)cc2O)cc1OC	n	8.91µM[quencher]	u	n	n
Cc1ccc(CN2CCCn3nc(C(=O)NCc4ccc(OC(C)C)cc4)cc3C2=O)cc1	x	n	n	n	x
O=C(CSC1=N/C(=C/c2ccco2)C(=O)N1c1ccc(OC(F)F)cc1)NC1CCS(=O)(=O)C1 (stereo not drawn)	n	n	u	28µM	n
COc1ccc(CCN2C(=O)CC(NNc3ccc([N+](=O)[O-])cc3)C2=O)cc1OC (stereo not drawn)	n	u	n	11.2µM	n
O=C(Nc1ccc2c(c1)N(C1CCCC1)C(=O)c1ccccc1S2)c1cccc(F)c1	x	n	u	n	x
CCN1CCN(c2ncnc3c2c(-c2ccccc2)cn3-c2ccc(F)cc2)CC1	n	n	n	n	40µM
CNc1nc(C(=O)O)nc(N2CCOCC2)n1	n	n	n	n	56.2µM
COc1ccc(-c2nc3sc(CCNC(=O)c4cc(Cl)ccc4OC)c(C)n3n2)cc1	x	n	n	u	x
C[C@H](NCc1ccccc1)c1ccccc1	n	x	x	x	n
Cc1ccc(-c2nnc3ccccc3c2C(=O)Nc2cccc(C(F)(F)F)c2)cc1	x	n	n	n	x
O=[N+]([O-])c1ccc(-c2cnc(SC(c3ccccc3)c3ccccc3)[nH]2)cc1	n	4µM[quencher]	u	u	n
CCN(CC)CCN1C(=O)C(O)=C(C(=O)c2cccs2)C1c1ccccn1 (stereo not drawn)	n	n	n	u	56.2µM
N#Cc1cccc(NC(=O)Nc2cccs2)c1	n	u	n	n	u
COC(=O)C1=C(O)/C(=C\c2ccc(OCC(=O)Nc3ccccc3)cc2)N=C1C	x	x	x	x	n
COc1ccc(CCNC(=O)CSC(=O)c2ccccc2)cc1OC	n	n	n	u	45µM
SMILES	FBPA coupling cs	Tau fluor cs	Tau FP inhib	Tau ThT inhib	Sfp inh
Cc1cccc(CNC(=O)c2sc3ncnc(N(C)C4CCCCC4)c3c2C)c1	x	n	n	n	x
Cc1cnc(C(=O)Nc2cccc3ncccc23)cn1	n	n	n	n	n
CC(=O)N1CCc2cc(CNC(=O)Nc3cc(Cl)ccc3C)ccc21	x	n	u	n	x
O=C(Nc1cccs1)Nc1c(F)c(F)c(F)c(F)c1F	n	n	n	n	45µM
Nc1c(C(=O)c2ccc(Cl)cc2)sc2nsc(SCCN3CCOCC3)c12	n	u	n	u	u
COc1ccccc1NCC(=O)c1ccc(Cl)cc1	n	x	x	x	50µM
CC1=C(c2ccc(C)cc2)S(=O)(=O)N(Cc2ccc(C(=O)NCc3ccccc3)cc2)C1=O	x	n	n	n	x
COc1cc(NC(C)=O)c2ncccc2c1[N+](=O)[O-]	-66.3	n	n	n	n
CC(=O)C(Sc1nn(C)c(=S)s1)C(=O)Nc1ccccc1 (stereo not drawn)	n	n	u	u	39.8µM
O=C(Nc1ccc(-c2csc(Nc3ccccc3)n2)cc1)c1cccc(C(F)(F)F)c1	n	u	n	u	n
COc1ccc(Nc2cc(C(=O)NCCCN3CCOCC3)c3ccccc3n2)c(OC)c1	n	n	n	u	n

Screens (PubChem BioAssay)
